Data as given in PubChem BioAssay (Tox21).
Records with an inconclusive call do not appear. Calls of active or inactive are those of the source. Unless noted, the call rests on the fitted dose curve; in most records, active means well fitted curve in the direction sought with a large enough effect in the repeat runs; inconclusive means weak or mixed curves; inactive means flat fitted curve, though single readings scatter.

Experiments:
[1] = qHTS assay to test for compound auto fluorescence at 535 nm (green) in HEK293 cells (AID 720680)
[2] = qHTS assay to test for compound auto fluorescence at 460 nm (blue) in HEK293 cell free culture (AID 720681)
In short: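 Compounds were added to cell-free DMEM with 10% FBS and fluorescence read directly. The blue channel used 405 nm excitation and 460 nm emission, with triamterene as the reference fluorophore.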

[3] = qHTS assay to test for compound auto fluorescence at 535 nm (green) in HEK293 cell free culture (AID 720682)
In short: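 Using fluorescein as calibrant, autofluorescence was quantified at 485/535 nm in cell-free DMEM containing 10% FBS after pintool addition of compound or vehicle.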

[4] = qHTS assay to test for compound auto fluorescence at 590 nm (red) in HEK293 cell free culture (AID 720683)
In short: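 Cell-free wells of DMEM with 10% FBS received compound, and intrinsic fluorescence was read at excitation/emission 540/590 nm. Values expressed as equivalence to Rose Bengal sodium.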

[5] = qHTS assay to test for compound auto fluorescence at 590 nm (red) in HepG2 cell free culture (AID 720684)
In short: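 Compounds are added to culture medium (MEM, 10% FBS) lacking cells, then fluorescence is read at excitation 540 nm, emission 590 nm, with Rose Bengal sodium as the equivalency standard.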

[6] = qHTS assay to test for compound auto fluorescence at 460 nm (blue) in HepG2 cell free culture (AID 720685)
In short: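 Compound (23 nL) or DMSO pinned into cell-free MEM with 10% FBS; blue fluorescence read at 405/460 nm excitation/emission, expressed as auto-fluorescence equivalency to triamterene.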

[7] = qHTS assay to test for compound auto fluorescence at 535 nm (green) in HepG2 cell free culture (AID 720686)
[8] = qHTS assay to test for compound auto fluorescence at 460 nm (blue) in HepG2 cells (AID 720687)
In short: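 HepG2 cells in MEM with 10% FBS, attached overnight at 37 C, were exposed to compound or DMSO for 1 hr at 37 C, 5% CO2. Blue fluorescence was read at 405/460 nm, with triamterene as reference fluorophore.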

[9] = target: Glucocorticoid receptor (Homo sapiens) (UniProt P04150); experiment: qHTS assay to identify small molecule agonists of the glucocorticoid receptor (GR) signaling pathway (AID 720691; active means well fitted activation curve with a large enough effect in the signal ratio in the repeat runs, not every such curve was filed as active; the % refers to the signal ratio)
In short: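 Fluorescence intensity from LiveBLAzer B/G FRET substrate (2 h, room temperature) reports beta-lactamase expression driven by the glucocorticoid response element in GR-bla HeLa cells after 18 h compound exposure at 37 C.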
On the % scale 0 is the no-effect control and ±100 the full control effect.

Glucocorticoid receptor (Homo sapiens), sequence (P04150 whole entry, looked up): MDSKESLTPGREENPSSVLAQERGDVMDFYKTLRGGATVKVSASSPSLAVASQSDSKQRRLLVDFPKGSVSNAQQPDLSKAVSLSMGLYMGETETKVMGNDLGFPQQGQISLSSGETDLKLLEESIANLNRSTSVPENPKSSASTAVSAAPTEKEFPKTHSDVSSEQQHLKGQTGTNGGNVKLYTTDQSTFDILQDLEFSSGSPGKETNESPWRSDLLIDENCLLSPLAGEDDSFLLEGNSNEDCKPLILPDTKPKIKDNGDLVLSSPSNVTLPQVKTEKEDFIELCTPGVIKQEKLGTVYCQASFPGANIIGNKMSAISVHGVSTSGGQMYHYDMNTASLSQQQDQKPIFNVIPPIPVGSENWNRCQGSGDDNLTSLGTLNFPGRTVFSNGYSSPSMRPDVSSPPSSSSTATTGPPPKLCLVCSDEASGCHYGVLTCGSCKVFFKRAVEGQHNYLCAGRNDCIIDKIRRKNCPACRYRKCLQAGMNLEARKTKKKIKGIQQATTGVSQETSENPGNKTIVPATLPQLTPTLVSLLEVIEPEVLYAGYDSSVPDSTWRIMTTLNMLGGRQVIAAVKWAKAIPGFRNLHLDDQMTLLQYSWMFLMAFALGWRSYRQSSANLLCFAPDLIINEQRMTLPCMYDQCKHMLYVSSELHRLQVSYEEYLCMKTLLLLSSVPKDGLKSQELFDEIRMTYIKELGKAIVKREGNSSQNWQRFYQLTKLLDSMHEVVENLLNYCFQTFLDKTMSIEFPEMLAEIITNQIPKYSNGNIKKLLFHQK

CC(C)(C)C(O)/C=C/c1ccc2c(c1)OCO2 (stereo unspecified)
inactive: outcome [1] | Potency [2] | outcome [3] | outcome [4] | outcome [5] | Potency [6] | outcome [7] | Potency [8]

COC(=O)c1sccc1S(N)(=O)=O
inactive: outcome [1] | Potency [2] | outcome [3] | outcome [4] | outcome [5] | Potency [6] | outcome [7] | Potency [8] | Potency [9]

CCN(Cc1cccc(S(=O)(=O)O)c1)c1ccc(C(=C2C=CC(=[N+](CC)Cc3cccc(S(=O)(=O)O)c3)C=C2)c2ccccc2S(=O)(=O)[O-])cc1
inactive: outcome [1] | Potency [2] | outcome [3] | outcome [4] | outcome [5] | Potency [6] | outcome [7] | Potency [8]

COc1ccc(CCN(C)CCCN2CCc3cc(OC)c(OC)cc3CC2=O)cc1OC
inactive: outcome [1] | Potency [2] | outcome [3] | outcome [4] | outcome [5] | Potency [6] | outcome [7] | Potency [8]

O=c1[nH][nH]c(=O)c2cc([N+](=O)[O-])ccc12
inactive: outcome [1] | Potency [2] | outcome [3] | outcome [4] | outcome [5] | Potency [6] | outcome [7] | Potency [8] | Potency [9]

CC1CCC(C(C)CS)CC1S (stereo unspecified)
inactive: outcome [1] | Potency [2] | outcome [3] | outcome [4] | outcome [5] | Potency [6] | outcome [7] | Potency [8] | Potency [9]

CC(CN(CCN(CC(C)OCCO)CC(C)OCCO)CC(C)OCCO)OCCO (stereo unspecified)
inactive: outcome [1] | Potency [2] | outcome [3] | outcome [4] | outcome [5] | Potency [6] | outcome [7] | Potency [8]

ClC1=C(Cl)C1(Cl)Cl
inactive: outcome [1] | Potency [2] | outcome [3] | outcome [4] | outcome [5] | Potency [6] | outcome [7] | Potency [8]

O=C(c1ccccc1)C1CCC1
inactive: outcome [1] | Potency [2] | outcome [3] | outcome [4] | outcome [5] | Potency [6] | outcome [7] | Potency [8] | Potency [9]

C=C(C)c1ccccc1
inactive: outcome [1] | Potency [2] | outcome [3] | outcome [4] | outcome [5] | Potency [6] | outcome [7] | Potency [8]

CCCCCCCCCCCCCCN(C)C
inactive: fluorescence, % of fluorescein [1] 0.0258% [at 18.6 µM] | fluorescence, % of fluorescent control [2] 0.0125% [at 18.6 µM] | activity change [3] -0.0109% [at 18.6 µM] | fluorescence, % of fluorescent control [4] -0.0109% [at 18.6 µM] | fluorescence, % of Rose Bengal [5] -0.054% [at 18.6 µM] | fluorescence, % of fluorescent control [6] -0.025% [at 18.6 µM] | fluorescence, % of fluorescein control [7] -0.0531% [at 18.6 µM] | fluorescence, % of fluorescent control [8] -0.0432% [at 18.6 µM] | Potency [9]

CCCCCCCCCCCCCOC(=O)CCSCCC(=O)OCCCCCCCCCCCCC
inactive: fluorescence, % of fluorescein [1] -0.0169% [at 18.6 µM] | fluorescence, % of fluorescent control [2] -0.0348% [at 18.6 µM] | activity change [3] 0.0335% [at 18.6 µM] | fluorescence, % of fluorescent control [4] 0.0989% [at 18.6 µM] | fluorescence, % of Rose Bengal [5] -0.0106% [at 18.6 µM] | fluorescence, % of fluorescent control [6] -0.0714% [at 18.6 µM] | fluorescence, % of fluorescein control [7] -0.0124% [at 18.6 µM] | fluorescence, % of fluorescent control [8] -0.106% [at 18.6 µM]

CCCCCCCCCCCCCC(=O)OCC(O)CO (stereo unspecified)
inactive: outcome [1] | Potency [2] | outcome [3] | outcome [4] | outcome [5] | Potency [6] | outcome [7] | Potency [8] | Potency [9]

CCCCC(CC)COS(=O)(=O)O (stereo unspecified)
inactive: outcome [1] | Potency [2] | outcome [3] | outcome [4] | outcome [5] | Potency [6] | outcome [7] | Potency [8]

Nc1ccc(NC(=O)c2ccc(N)cc2)cc1
inactive: outcome [1] | Potency [2] | outcome [3] | outcome [4] | outcome [5] | Potency [6] | outcome [7] | Potency [8]

O=C1[C@@H]2[C@H]3CC[C@H](C3)[C@@H]2C(=O)N1CCCCN1CCN(c2ncccn2)CC1
inactive: outcome [1] | Potency [2] | outcome [3] | outcome [4] | outcome [5] | Potency [6] | outcome [7] | Potency [8] | Potency [9]

Cc1c(C2(c3cc(Br)c(O)c(Br)c3C)OS(=O)(=O)c3ccccc32)cc(Br)c(O)c1Br
inactive: outcome [1] | Potency [2] | outcome [3] | outcome [4] | outcome [5] | Potency [6] | outcome [7] | Potency [8] | Potency [9]

O=C(NS(=O)(=O)/C=C/c1ccccc1)c1ccc(F)cc1Cl
inactive: outcome [1] | Potency [2] | outcome [3] | outcome [4] | outcome [5] | Potency [6] | outcome [7] | Potency [8]

CC(=O)OCCC(C)CC(C)(C)C (stereo unspecified)
inactive: outcome [1] | Potency [2] | outcome [3] | outcome [4] | outcome [5] | Potency [6] | outcome [7] | Potency [8] | Potency [9]

C[C@@H]1C[C@H]2[C@@H]3CCC4=CC(=O)C=C[C@]4(C)[C@@]3(F)[C@@H](O)C[C@]2(C)[C@@]1(O)C(=O)COP(=O)(O)O
inactive: outcome [1] | Potency [2] | outcome [3] | outcome [4] | outcome [5] | Potency [6] | outcome [7] | Potency [8]

CC(CO)(CO)C(=O)O
inactive: outcome [1] | Potency [2] | outcome [3] | outcome [4] | outcome [5] | Potency [6] | outcome [7] | Potency [8]

CC(O)Cn1cnc2c1c(=O)n(C)c(=O)n2C (stereo unspecified)
inactive: fluorescence, % of fluorescein [1] -0.0718% [at 18.6 µM] | fluorescence, % of fluorescent control [2] -0.136% [at 18.6 µM] | activity change [3] -0.0176% [at 18.6 µM] | fluorescence, % of fluorescent control [4] 0.243% [at 18.6 µM] | fluorescence, % of Rose Bengal [5] -0.131% [at 18.6 µM] | fluorescence, % of fluorescent control [6] -0.0952% [at 18.6 µM] | fluorescence, % of fluorescein control [7] -0.0191% [at 18.6 µM] | fluorescence, % of fluorescent control [8] 0.0234% [at 18.6 µM]

NC(=O)c1ccccc1[N+](=O)[O-]
inactive: outcome [1] | Potency [2] | outcome [3] | outcome [4] | outcome [5] | Potency [6] | outcome [7] | Potency [8]

CCN(CC)CCNC(=O)c1cc(Cl)c(N)cc1OC
inactive: outcome [1] | Potency [2] | outcome [3] | outcome [4] | outcome [5] | Potency [6] | outcome [7] | Potency [8]
